# PubChem BioAssay (NCI)
# Values joined by “and” are separate entries in the source; they are usually repeats but may differ in a detail not shown here. Equal entries are not always repeated. The panel holds about 83,000 compounds, 20% with a hit somewhere; the sample as a whole holds those more often.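 96-well plates, one dose, 48 hours. Percent growth reported; active if below 10.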 Unmarked numbers belong to inactive results. Active and inactive are the calls of the source.
# Legend:
# Assay in all cases: NCI-60 one-dose screen, 48 h (100 = growth as untreated, 0 = no growth, -100 = all killed)
# [1] = test system: DU-145 prostate; settings: 10 µM unless noted
# [2] = test system: K-562 leukemia; settings: 10 µM unless noted
# [3] = test system: MALME-3M melanoma; settings: 10 µM unless noted
# [4] = test system: MDA-MB-231 breast; settings: 10 µM unless noted
# [5] = test system: RXF 393 renal; settings: 10 µM unless noted
# [6] = test system: SF-268 CNS; settings: 10 µM unless noted
# [7] = test system: SF-295 CNS; settings: 10 µM unless noted
# [8] = test system: SF-539 CNS; settings: 10 µM unless noted
# [9] = test system: UACC-257 melanoma; settings: 10 µM unless noted
# [10] = test system: M14 melanoma; settings: 10 µM unless noted
# [11] = test system: HCT-15 colon; settings: 10 µM unless noted
# [12] = test system: HT29 colon; settings: 10 µM unless noted
# [13] = test system: SNB-75 CNS; settings: 10 µM unless noted
# [14] = test system: SNB-19 CNS; settings: 10 µM unless noted
# [15] = test system: U251 CNS; settings: 10 µM unless noted
# [16] = test system: PC-3 prostate; settings: 10 µM unless noted
# [17] = test system: SK-MEL-5 melanoma; settings: 10 µM unless noted
# [18] = test system: UACC-62 melanoma
# [19] = test system: LOX IMVI melanoma; settings: 10 µM
# [20] = test system: SK-MEL-28 melanoma; settings: 10 µM unless noted
smiles,measurement,setting,value
C[C@@]1(CO)[C@H](O)CC[C@@]2(C)[C@H]1CC[C@H]1C[C@@H]3C[C@@]12CC[C@@]3(O)COC(=O)CN,growth,[1],9.57% (active)
same,growth,[2],34.2%
same,growth,[3],77.4%
same,growth,[4],92%
same,growth,[5],5.23% (active)
same,growth,[6],50.5%
same,growth,[7],8.57% (active)
same,growth,[8],-13.9% (active)
same,growth,[9],21%
same,growth,[10],42.4%
same,growth,[11],54%
same,growth,[12],38.7%
same,growth,[13],57.3%
same,growth,[14],59.6%
same,growth,[15],44.3%
same,growth,[16],45.4%
same,growth,[17],-43.8% (active)
same,growth,[18]; 10 µM unless noted,26.3%
same,growth,[19],29%
CC(C)=CCCC(C)C1=C(O)C(=O)C(C)=CC1=O (stereo not drawn),growth,[1],99.6%
same,growth,[2],-45.3% (active)
same,growth,[3],69.3%
same,growth,[4],40.5%
same,growth,[5],58.5%
same,growth,[6],93.7%
same,growth,[7],120%
same,growth,[8],96.3%
same,growth,[9],120%
same,growth,[10],107%
same,growth,[11],1.72% (active)
same,growth,[12],83.6%
same,growth,[13],113%
same,growth,[14],98.7%
same,growth,[15],81.3%
same,growth,[16],90.8%
same,growth,[17],88.7%
same,growth,[18]; 10 µM,103%
same,growth,[18]; 100 µM,-98.4% (active) and -93.3% (active)
same,growth,[19],59.1%
C/C=C/c1cc2c(c(=O)o1)C(=O)[C@@H](O)[C@H](C)O2,growth,[1],27.6%
same,growth,[2],-4.98% (active)
same,growth,[3],19.7%
same,growth,[4],90.1%
same,growth,[5],52.7%
same,growth,[6],88.4%
same,growth,[7],96.1%
same,growth,[8],87.7%
same,growth,[9],86.7%
same,growth,[10],-3.06% (active)
same,growth,[11],-25.4% (active)
same,growth,[12],13%
same,growth,[13],-23.4% (active)
same,growth,[14],94.9%
same,growth,[15],40.4%
same,growth,[16],11.3%
same,growth,[17],95.2%
same,growth,[18]; 10 µM unless noted,80.5%
same,growth,[19],25.2%
c1ccc2sc(SSN3CC4CCC(CC4)C3)nc2c1,growth,[1],128%
same,growth,[2],91.8%
same,growth,[3],101%
same,growth,[4],101%
same,growth,[5],-29.5% (active)
same,growth,[6],122%
same,growth,[7],108%
same,growth,[8],94.9%
same,growth,[9],120%
same,growth,[10],110%
same,growth,[11],110%
same,growth,[12],114%
same,growth,[13],85.8%
same,growth,[14],105%
same,growth,[15],106%
same,growth,[16],100%
same,growth,[17],97.9%
same,growth,[18]; 10 µM unless noted,90.5%
same,growth,[19],92.1%
same,growth,[20],132%
O=C1/C(=C/c2ccccc2)CCC/C1=C\c1ccccc1,growth,[1],90%
same,growth,[2],62%
same,growth,[3],89.5%
same,growth,[4],98.9%
same,growth,[5],98%
same,growth,[6],86.9%
same,growth,[7],91.8%
same,growth,[8],111%
same,growth,[9],84.5%
same,growth,[10],64%
same,growth,[11],81.5%
same,growth,[12],30.5%
same,growth,[13],95.9%
same,growth,[14],94.6%
same,growth,[16],88.9%
same,growth,[17],86.7%
same,growth,[18]; 10 µM unless noted,82.6%
same,growth,[19],28.8%
same,growth,[20],98.5%
O=C(O)c1cccc2cccc(-c3c4ccc(=O)c(O)c-4oc4c(O)c(O)ccc34)c12,growth,[1],98.2%
same,growth,[2],70.6%
same,growth,[3],102%
same,growth,[4],83%
same,growth,[5],94.4%
same,growth,[6],92.8%
same,growth,[7],103%
same,growth,[8],89.4%
same,growth,[9],110%
same,growth,[10],92.5%
same,growth,[11],105%
same,growth,[12],103%
same,growth,[13],89.6%
same,growth,[14],98.1%
same,growth,[15],99.5%
same,growth,[16],92.3%
same,growth,[17],94.6%
same,growth,[18]; 10 µM unless noted,90.6%
same,growth,[19],90%
same,growth,[20],97.6%
CN(C)c1ccc(C(C#N)(c2ccccc2)c2ccc(N(C)C)cc2)cc1,growth,[1],60%
same,growth,[2],26.1%
same,growth,[3],69.9%
same,growth,[4],79.4%
same,growth,[5],75.3%
same,growth,[6],58.9%
same,growth,[7],77.9%
same,growth,[8],16.1%
same,growth,[9],84.7%
same,growth,[10],55.2%
same,growth,[11],71.8%
same,growth,[12],14.6%
same,growth,[13],57.1%
same,growth,[14],63.7%
same,growth,[15],7.62% (active)
same,growth,[16],69.4%
same,growth,[17],81.6%
same,growth,[18]; 10 µM unless noted,70.5%
same,growth,[19],51.1%
same,growth,[20],60.2%
COc1ccc2c(c1OC)OCC(CN(C)C)C2=O (stereo not drawn),growth,[1],91.9%
same,growth,[2],-100% (active)
same,growth,[3],71.5%
same,growth,[4],96.7%
same,growth,[5],98%
same,growth,[6],110%
same,growth,[7],96.2%
same,growth,[8],97.1%
same,growth,[9],99.1%
same,growth,[10],98.5%
same,growth,[11],-58.5% (active)
same,growth,[12],73.3%
same,growth,[13],93.4%
same,growth,[14],99.1%
same,growth,[16],98.3%
same,growth,[17],101%
same,growth,[18]; 10 µM unless noted,95.9%
same,growth,[19],87%
O=C1C=CC(=O)N1c1cccc2c1CCCC2,growth,[1],103%
same,growth,[2],57.1%
same,growth,[3],85.5%
same,growth,[4],106%
same,growth,[5],94.1%
same,growth,[6],101%
same,growth,[7],90.6%
same,growth,[8],105%
same,growth,[9],103%
same,growth,[10],110%
same,growth,[11],98.4%
same,growth,[12],102%
same,growth,[13],85.9%
same,growth,[14],92.6%
same,growth,[15],98.2%
same,growth,[16],98.9%
same,growth,[17],102%
same,growth,[18]; 10 µM unless noted,99.3%
same,growth,[19],107%
same,growth,[20],99.1%
c1ccc(-c2cc3cc4ccccc4cn3c2)cc1,growth,[1],101%
same,growth,[2],64.3%
same,growth,[3],91.3%
same,growth,[4],81.6%
same,growth,[5],104%
same,growth,[6],95.7%
same,growth,[7],84.8%
same,growth,[8],104%
same,growth,[9],91.6%
same,growth,[10],94.7%
same,growth,[11],100%
same,growth,[12],105%
same,growth,[13],89.9%
same,growth,[14],92.3%
same,growth,[15],82.4%
same,growth,[16],78.9%
same,growth,[17],80.6%
same,growth,[19],86%
same,growth,[20],98.5%
N#CC(=C1SCS1)[N+](=O)[O-],growth,[1],2.38% (active)
same,growth,[2],28.4%
same,growth,[3],21.4%
same,growth,[4],16%
same,growth,[5],12.2%
same,growth,[6],34.9%
same,growth,[7],35.9%
same,growth,[8],11.5%
same,growth,[9],35.3%
same,growth,[10],-1.46% (active)
same,growth,[11],12.3%
same,growth,[12],1.29% (active)
same,growth,[13],40.5%
same,growth,[14],41.2%
same,growth,[15],14.4%
same,growth,[16],28.8%
same,growth,[17],5.48% (active)
same,growth,[18]; 10 µM unless noted,38.1%
same,growth,[19],17%
same,growth,[20],37.8%
NC1=C(Br)C(=O)c2ncccc2C1=O,growth,[1],-57.8% (active)
same,growth,[2],-44.2% (active)
same,growth,[3],-85.9% (active)
same,growth,[4],19.2%
same,growth,[5],13.5%
same,growth,[6],-43.9% (active)
same,growth,[7],-84.3% (active)
same,growth,[8],-91.5% (active)
same,growth,[9],-58.4% (active)
same,growth,[10],-88.7% (active)
same,growth,[11],2.56% (active)
same,growth,[12],49.1%
same,growth,[13],-84.2% (active)
same,growth,[14],-86.7% (active)
same,growth,[15],-82.2% (active)
same,growth,[16],11.9%
same,growth,[17],-98.3% (active)
same,growth,[18]; 10 µM unless noted,-96.3% (active)
same,growth,[19],-71.2% (active)
same,growth,[20],-87.4% (active)
Oc1ccc2ccccc2c1N=Nc1ccccn1,growth,[1],50.2%
same,growth,[2],15.2%
same,growth,[3],59.7%
same,growth,[4],36.3%
same,growth,[5],38.3%
same,growth,[6],36%
same,growth,[7],26.8%
same,growth,[8],15.7%
same,growth,[9],17.6%
same,growth,[10],15.6%
same,growth,[11],26.9%
same,growth,[12],20.9%
same,growth,[13],59.1%
same,growth,[14],53.4%
same,growth,[15],30.5%
same,growth,[17],23.7%
same,growth,[18]; 10 µM unless noted,29.8%
same,growth,[19],6.2% (active)
same,growth,[20],40.7%
CC[n+]1ccc(Nc2ccc(NC(=O)c3ccc(Nc4cc[n+](CC)c5ccc([N+](=O)[O-])cc45)cc3)cc2)cc1,growth,[1],91.9%
same,growth,[2],48.2%
same,growth,[3],40%
same,growth,[4],114%
same,growth,[5],97.9%
same,growth,[6],86.1%
same,growth,[7],59.3%
same,growth,[8],94.5%
same,growth,[9],56.2%
same,growth,[10],83.7%
same,growth,[11],96.2%
same,growth,[12],57.1%
same,growth,[13],98.4%
same,growth,[14],71.6%
same,growth,[15],62.5%
same,growth,[16],54.2%
same,growth,[17],65.7%
same,growth,[18]; 10 µM unless noted,79.4%
same,growth,[19],85.7%
same,growth,[20],90.3%
CCCCCCCCCCCC1=NCCCN1CCCC,growth,[1],103%
same,growth,[2],80.3%
same,growth,[3],106%
same,growth,[4],78.8%
same,growth,[5],122%
same,growth,[6],101%
same,growth,[7],101%
same,growth,[8],110%
same,growth,[9],92.3%
same,growth,[10],100%
same,growth,[11],91.7%
same,growth,[12],86.1%
same,growth,[13],102%
same,growth,[14],101%
same,growth,[15],100%
same,growth,[16],89.1%
same,growth,[17],95.8%
same,growth,[18]; 10 µM unless noted,96.7%
same,growth,[19],77.1%
same,growth,[20],103%
